In all, about 420,000 compounds went through this assay and about 64,000 (15%) were called active. Not shown: some 27% with an inconclusive outcome. The list is a sample of the results. A number with no mark means an inactive call. Calls follow the shape of the dose curve; as a rule, active = well fitted inhibition curve with a large enough effect; inconclusive = small, poorly fitted or top-dose-only effect; inactive = flat fitted curve, though single readings scatter. Peptide text beside a SMILES is read from it.
experiment: qHTS for Inhibitors of human tyrosyl-DNA phosphodiesterase 1 (TDP1): qHTS in cells in absence of CPT; settings: DT40 Tdp1-/- hTDP1 cells, no CPT, ATP luminescence, 48 h; activity change, negative = growth inhibition: at 46.2 µM (top of the series); also: nearly all actives have a fitted effect of over 55% in size
Outline: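 No-CPT arm: Tdp1-/-;hTDP1 DT40 cells (400/well) plus compounds, incubated ≥48 hr at 37 °C. Readout CellTiter-Glo luminescence.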
% is scaled to controls: 0 for no effect and ±100 for the full control effect; potency is read from the fitted curve at half-maximal effect.

Row | Structure (SMILES) | activity change, negative = growth inhibition | Potency
1 | O=C(NC1CCCCC1)c1cc(C2CC2)on1 | 15.4% | –
2 | CCC(C)C1(C2CCCC2)NC(=O)NC1=O (stereo unspecified) | -8.57% | –
3 | Cc1[nH]c2ccc(S(N)(=O)=O)cc2c1C | 1.87% | –
4 | Cc1ccc(-n2c(Cc3cccs3)nnc2SCC(=O)OC(C)C)cc1 | -9.24% | –
5 | Cc1cccc(NC(=O)CSc2nc3c(c(=O)[nH]2)CCCC3)c1C | -8.26% | –
6 | CSc1ncc(Sc2ccccc2)c(C(=O)O)n1 | 2.57% | –
7 | CC(C)c1ccc(NC(=O)C2CCCN(S(=O)(=O)c3cccnc3)C2)cc1 (stereo unspecified) | – | 7.31 µM (active)
8 | CC(CCc1ccccc1)NC(=O)c1ccc(Br)o1 (stereo unspecified) | -26.8% | –
9 | COP1(=O)C[C@@H](O)[C@@H](O)[C@@H](COCc2ccccc2)O1 (stereo partly specified) | 0.0592% | –
10 | CCN1C(=O)/C(=C\N2CCOCC2)SC1=S | -17.2% | –
11 | CC[C@H](C)CCCCC(=O)N[C@@H](CCN)C(=O)N[C@H](C(=O)N[C@@H](CCN)C(=O)N[C@H]1CCNC(=O)[C@H]([C@@H](C)O)NC(=O)[C@H](CCN)NC(=O)[C@H](CCN)NC(=O)[C@H](CC(C)C)NC(=O)[C@@H](CC(C)C)NC(=O)[C@H](CCN)NC1=O)[C@@H](C)O (HELM PEPTIDE1{[CC[C@H](C)CCCCC(=O)[*:2]].[Dab].T.[Dab].[Dab].[Dab].[dL].L.[Dab].[Dab].T}$PEPTIDE1,PEPTIDE1,5:R3-11:R2$$$V2.0) | -2.38% | –
12 | O=C(Nc1nccs1)C1CCCN1S(=O)(=O)c1cccc2cccnc12 (stereo unspecified) | -9.03% | –
13 | CC(C)NC(=O)N1CCC2(CC1)CCN(C(=O)c1cccn1C)CC2 | -14.2% | –
14 | CC(=O)N1CCC2(CCCN(Cc3ccccc3)C2)CC1 | -18.3% | –
15 | Cc1cccc(NS(=O)(=O)c2ccc(C)c(C(N)=O)c2)c1 | – | 9.2 µM (active)
16 | COc1ccc(CCNC(=O)CSc2nnc3ccc(-c4ccncc4)nn23)cc1 | 3.54% | –
17 | COc1cccc(N(C(=O)CNC(=O)c2ccco2)C(C(=O)NC2CCCCC2)c2cccnc2)c1 (stereo unspecified) | -7.84% | –
18 | Cc1cc([N+](=O)[O-])ccc1NC1CCCC1 | 1.28% | –
19 | O=C(c1ccc(CSc2ccccc2)cc1)N1CCCCCC1 | -26.1% | –
20 | COc1ccc(C(=O)NC2=NCCS2)c(OC)c1 | -17.6% | –
21 | Cc1ccc(S(=O)(=O)c2nnn3c2nc(N2CCN(c4ccccc4F)CC2)c2cc(Cl)ccc23)cc1C | 1.48% | –
22 | CC(=O)Cn1cnc2c(cnn2-c2ccccc2)c1=O | 1.02% | –
23 | N#CC1=C(N)N(c2ccc(F)cc2)C(=O)C1 | -14.7% | –
24 | Cc1cn(C)c(CC(=O)NCc2ccccc2)c1C(=O)O | 10% | –

Row | Structure (SMILES) | activity change, negative = growth inhibition | Potency
25 | COc1ccc(S(=O)(=O)Nc2ccc(F)cc2)c(C)c1C | -21.2% | –
26 | CCn1c(SCC(=O)NCc2ccco2)nnc1-c1ccc(N)cc1 | -25.1% | –
27 | Cc1cccc(NC(=O)Nc2ccc(OCc3ccccc3)cc2)n1 | 3.3% | –
28 | O=C(CNS(=O)(=O)c1ccc(Br)s1)NCc1ccc2c(c1)OCO2 | -10.7% | –
29 | COc1ccc(C2(Nc3cccc(F)c3)C(=O)c3ccccc3C2=O)cc1 | 5.13% | –
30 | CCSC1=NCCN1C(=O)c1ccc(S(=O)(=O)N(CC)CC)cc1 | 1.3% | –
31 | COc1ccc(S(=O)(=O)NC(C)C(=O)N2CCCCCC2)cc1 (stereo unspecified) | 12.3% | –
32 | CCC(C)Nc1oc(-c2ccc(COc3ccc(Cl)cc3)o2)nc1C#N (stereo unspecified) | – | 23.1 µM (active)
33 | O=C(Nc1ncc2c(n1)CC(c1ccco1)CC2=O)c1ccc(Cl)cc1 (stereo unspecified) | -25.7% | –
34 | COc1ccc(CNC(=O)c2ccc3c(c2)nc2n3CCOC2)c(OC)c1 | -1.39% | –
35 | COc1cc(Cl)c(S(=O)(=O)n2cnc(C)c2)cc1Cl | -1.08% | –
36 | COc1ccc(OC)c(NC(=O)C2(C)CCN2C(=O)Cc2ccccc2)c1 (stereo unspecified) | -22.7% | –
37 | CC(C)[C@H](NC(=O)N1CC(=O)Nc2ccccc21)C(=O)N[C@@H](Cc1c[nH]c2ccccc12)C(=O)O | 0.876% | –
38 | C=CCC[C@H](Cc1ccc(F)cc1)C(=O)OC[C@@H](Cc1c[nH]c2ccccc12)NC(=O)[C@H](CC=C)CC(=O)N[C@H](CO)Cc1ccccc1 | – | 20.6 µM (active)
39 | CC12CCC(C(=O)N(NC(=O)c3ccccc3O)C1=O)C2(C)C (stereo unspecified) | – | 18.4 µM (active)
40 | NC1=NN(c2cccc(C(=O)O)c2)C(=O)C1 | 18% | –
41 | Cc1ccccc1C(=O)Nc1ccc(N2CCCCCC2)cc1 | – | 9.2 µM (active)
42 | CCOc1ccc(NS(=O)(=O)c2ccc(C(=O)NCC(c3ccccc3OC)N3CCCC3)cc2)cc1 (stereo unspecified) | – | 18.4 µM (active)
43 | CC(C)=CCN1CCN(Cc2ccc(Oc3ncccn3)cc2)CC1CCO (stereo unspecified) | -1.59% | –
44 | CC(=O)Nc1ccccc1OC(=O)N1CCOCC1 | 3.24% | –
45 | O=C(N1CCOCC1)N(Cc1ccccc1)c1ccccn1 | -18.7% | –
46 | CCOC(=O)/C(C#N)=C/c1cn(CCC(=O)O)nc1-c1ccc(Br)cc1 | -6.75% | –
47 | CCNC(=O)Cn1nc(C)n2c(cc3c(OC)cccc32)c1=O | -15% | –
48 | O=C(Nn1cnc2ccccc2c1=O)c1ccc(F)cc1Cl | -25.1% | –

Row | Structure (SMILES) | activity change, negative = growth inhibition | Potency
49 | Cc1cc(C)nc(Nc2n[nH]c(-c3ccccc3N)n2)n1 | -26.2% | –
50 | COC(=O)c1ccc(-n2cnc3ccccc32)nc1 | 0.376% | –
51 | CCCN(CCC)C(=O)C1c2ccccc2Oc2ccccc21 | – | 25.9 µM (active)
52 | N#Cc1ccc(C2=CC(=O)C[C@H](c3ccc(Cl)cc3)C2)cc1 | – | 14.6 µM (active)
53 | CC(C)c1nc(SCC(=O)Nc2cccc(C(=O)O)c2)c2c3c(sc2n1)CCCC3 | -3.16% | –
54 | Cc1ccc2nnn(Cc3cccc(C(C)(C)C)c3O)c2c1 | – | 11.6 µM (active)
55 | CC(C)(C)OC(=O)N/N=C/c1ccc(C(=O)O)cc1 | -1.61% | –
56 | Cc1ccc(C)c(NC(=O)COC(=O)Cn2c(C)csc2=O)c1 | -18.8% | –
57 | Cc1ccc(C(=O)O/N=C(\N)c2ccccn2)cc1Cl | -22.4% | –
58 | COc1ccc(C(=O)C2CCCN(S(=O)(=O)c3cccc(C)c3)C2)c(C)c1 (stereo unspecified) | – | 18.4 µM (active)
59 | COCCn1c(SC(C)C(=O)NC2CC2)nnc1-c1cccc(C)c1 (stereo unspecified) | -19.5% | –
60 | COc1ccc(/C=C/c2nnc(NC(=O)C(C)C)s2)cc1 | -19.3% | –
61 | CCOC(=O)C1C(=O)NC(N2CCN(c3ccccc3)CC2)=NC1c1ccco1 (stereo unspecified) | -19.7% | –
62 | CC(C)(C)OC(=O)N/N=C/c1cn(-c2ccccc2)nc1-c1cccnc1 | -26.1% | –
63 | O=C(COC(=O)/C=C/c1nc2ccccc2s1)Nc1ccccc1Oc1ccccc1 | -27% | –
64 | c1ccc(-c2cc(-c3ccccc3)[nH]n2)cc1 | -8.4% | –
65 | Cc1cc(OCC(=O)NC2CCN(C)CC2)ccc1[N+](=O)[O-] | -1.1% | –
66 | CCOC(=O)c1c(NC(=O)/C=C/c2ccc(OC)cc2)sc2c1CCC(C)C2 (stereo unspecified) | -5.43% | –
67 | Cc1ccnc(NS(=O)(=O)c2ccc(NC(=O)c3ccc(S(=O)(=O)N4CCOCC4)cc3)cc2)n1 | -8.99% | –
68 | CC(C)(C)c1cc(NC(=O)NN2CCOCC2)nn1-c1c(Cl)cc(Cl)cc1Cl | – | 14.6 µM (active)
69 | O=S(=O)(NCc1ccccn1)c1ccc(Br)s1 | -29.1% | –
70 | Cc1cc(C(=O)OC(C)C(=O)NC2CCCCC2C)c(C)o1 (stereo unspecified) | -4.96% | –
71 | CCn1cc(C(=O)NCc2ccc(C)cc2)c(=O)c2cc(S(=O)(=O)N3CCc4ccccc4C3)ccc21 | – | 11.6 µM (active)
72 | CCN(CC)CCN1C(=O)C(=O)/C(=C(/O)c2ccccc2)C1c1ccccc1F (stereo unspecified) | -6.62% | –

Row | Structure (SMILES) | activity change, negative = growth inhibition | Potency
73 | CCOC(=O)N1CCN(C(=O)C(=O)Nc2sc3c(c2C#N)CC(C)(C)OC3)CC1 | 16.8% | –
74 | COc1ccc(NS(=O)(=O)c2ccc(NC(=O)c3ccc(N(C)S(C)(=O)=O)cc3)cc2)cc1 | – | 8.2 µM (active)
75 | COc1cc(NS(=O)(=O)c2ccc(NC(=S)NC(=O)c3ccc(Br)cc3)cc2)ncn1 | -27.4% | –
76 | COCCNC(=O)Cn1cc2c(n1)CCCCC2 | -0.37% | –
77 | Cc1[nH]nc(SCC(=O)NCC(C)C)c1[N+](=O)[O-] | -4.36% | –
78 | C#CCOCCOCCOCCNc1nc(N2CCN(C(=O)Cn3cc(CCO)nn3)CC2)nc(N2CCN(C(=O)Cn3cc(CCCN=C(N)N)nn3)CC2)n1 | -0.16% | –
79 | Cc1sc2ncnc(N3CCC(C(=O)Nc4ccc(F)cc4Cl)CC3)c2c1C | – | 23.1 µM (active)
80 | Cn1c(=O)c2c(SCC(=O)NCC3CCCO3)nc(CC(C)(C)C)nc2n(C)c1=O (stereo unspecified) | -1.92% | –
81 | Cc1cccc(N(CC(=O)N2CCCC2)S(C)(=O)=O)c1C | -9% | –
82 | CCOc1ccc(S(=O)(=O)N2CCCCCC2)c2ccccc12 | -29.8% | –
83 | COC(=O)c1cc(OCC(=O)NC2CCCc3ccccc32)cc(C(=O)OC)c1 (stereo unspecified) | -6.64% | –
84 | COCC1CCCCN1C(=O)c1cc(COc2ccc(C)c(C)c2)on1 (stereo unspecified) | – | 20.6 µM (active)
85 | CC(=O)Nc1ccc(NC(=S)NC(=O)/C=C/c2ccccc2)cc1 | -20.6% | –
86 | COc1ccc(C(C(=O)NCc2ccccc2)n2c(=O)c(-c3ccccc3)nc3ccccc32)cc1 (stereo unspecified) | – | 16.4 µM (active)
87 | CCC(Sc1nc2n[nH]c(C)c2c(=N)n1-c1ccccc1Cl)C(=O)N(CC)CC (stereo unspecified) | – | 16.4 µM (active)
88 | COc1ccc(CNC(=O)COC(=O)C2=Cc3ccccc3OC2)cc1 | -21.4% | –
89 | Cc1cc(-c2cccs2)nc(-n2cccc2)n1 | -17.5% | –
90 | CCC(C)(C(=O)Nc1ccccc1C)N(C(=O)CNC(C)=O)c1ccc(C)cc1 (stereo unspecified) | -15.5% | –
91 | C/C(=N\NC(=S)NC1CCCCC1)c1ccc(C)o1 | – | 23.1 µM (active)
92 | Cc1ccc(/C([O-])=C(/C(=S)NCc2ccco2)[n+]2ccccc2)cc1[N+](=O)[O-] | -13.8% | –
93 | CCCCn1c(N)c(N(CCOC)C(=O)c2cccc(OCc3ccccc3)c2)c(=O)[nH]c1=O | 1.24% | –
94 | CCN(CC)CCC(c1ccc2c(c1)OCO2)c1c(OC)cc(OC)c2c(-c3ccccc3)cc(=O)oc12 (stereo unspecified) | – | 20.6 µM (active)
95 | COc1cc(NC(=O)COC(=O)c2ccc([N+](=O)[O-])s2)cc(OC)c1OC | 11.9% | –
96 | CC(=O)Nc1ccc(S(=O)(=O)Nc2cccc(NC(=O)C(C)(C)C)c2)cc1 | -25.7% | –
